A number with no mark means an inactive call. Records with an inconclusive call do not appear. Entries that show only a call come without a potency. The source made the active and inactive calls. Unless noted, calls follow the shape of the dose curve; as a rule, active = well fitted inhibition curve with a large enough effect; inconclusive = small, poorly fitted or top-dose-only effect; inactive = no such curve, though single readings can be large or run the other way.
What was measured:
[1] = molecular target: Cytochrome P450 1A2 (Homo sapiens) (UniProt P05177); assay: p450-cyp1a2 (AID 410; calls by dose curve; also: potency is read from the fitted curve at half-maximal effect)
Chain of Cytochrome P450 1A2 (Homo sapiens) (P05177 whole entry, looked up): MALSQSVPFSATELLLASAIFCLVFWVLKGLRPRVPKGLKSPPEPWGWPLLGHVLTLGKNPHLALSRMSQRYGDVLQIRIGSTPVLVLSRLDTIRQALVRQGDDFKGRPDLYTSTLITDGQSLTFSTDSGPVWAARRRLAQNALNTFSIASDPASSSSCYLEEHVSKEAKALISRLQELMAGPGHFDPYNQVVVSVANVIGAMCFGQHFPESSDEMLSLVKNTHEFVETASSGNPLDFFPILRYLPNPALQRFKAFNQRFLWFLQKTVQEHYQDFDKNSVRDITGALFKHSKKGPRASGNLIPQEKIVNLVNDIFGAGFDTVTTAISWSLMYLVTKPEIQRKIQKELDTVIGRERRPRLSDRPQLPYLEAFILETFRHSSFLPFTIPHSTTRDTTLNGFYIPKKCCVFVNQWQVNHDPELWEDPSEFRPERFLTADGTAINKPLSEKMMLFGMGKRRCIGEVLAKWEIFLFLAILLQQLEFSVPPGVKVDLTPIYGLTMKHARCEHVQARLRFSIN
Summary of the method: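 Inhibition was calculated relative to 57 uM furafylline (full inhibition). The reaction used human CYP1A2 at 20nM with Luciferin-ME at its Km, 100uM, driven by an NADPH-regenerating system for 60 min at room temperature.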

[2] = molecular target: Glucocorticoid receptor (Homo sapiens) (UniProt P04150); assay: GR-EFC Redistribution (AID 451; calls by dose curve; also: potency is read from the fitted curve at half-maximal effect); details: CHO-K1 GR-EFC translocation, beta-gal luminescence, 2 h
Chain of Glucocorticoid receptor (Homo sapiens) (P04150 whole entry, looked up, the tested form may be a part): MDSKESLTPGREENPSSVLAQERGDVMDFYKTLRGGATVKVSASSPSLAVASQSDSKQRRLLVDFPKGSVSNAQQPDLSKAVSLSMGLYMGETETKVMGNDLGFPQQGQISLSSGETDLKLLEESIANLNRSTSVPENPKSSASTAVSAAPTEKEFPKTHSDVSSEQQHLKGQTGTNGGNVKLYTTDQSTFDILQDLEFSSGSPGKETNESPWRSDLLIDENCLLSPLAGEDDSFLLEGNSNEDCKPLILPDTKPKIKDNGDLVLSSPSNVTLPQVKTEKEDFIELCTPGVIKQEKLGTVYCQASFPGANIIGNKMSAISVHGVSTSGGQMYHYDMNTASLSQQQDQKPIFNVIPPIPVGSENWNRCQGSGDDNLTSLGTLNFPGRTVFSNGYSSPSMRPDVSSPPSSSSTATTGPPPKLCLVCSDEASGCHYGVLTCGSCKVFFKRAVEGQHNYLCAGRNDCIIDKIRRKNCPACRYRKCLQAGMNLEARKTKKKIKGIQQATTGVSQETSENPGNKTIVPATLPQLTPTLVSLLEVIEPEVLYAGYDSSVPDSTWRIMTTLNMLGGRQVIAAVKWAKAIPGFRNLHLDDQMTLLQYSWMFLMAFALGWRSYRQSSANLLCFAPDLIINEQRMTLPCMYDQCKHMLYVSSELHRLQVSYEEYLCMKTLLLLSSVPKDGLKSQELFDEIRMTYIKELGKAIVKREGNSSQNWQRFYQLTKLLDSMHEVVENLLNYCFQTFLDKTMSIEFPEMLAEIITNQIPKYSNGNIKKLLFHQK
Summary of the method: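 CHO-K1 cells stably expressing nuclear-localized β-gal enzyme acceptor and GR fused C-terminally to the enzyme donor fragment; ligand-driven nuclear translocation restores β-gal by complementation. Compounds titrated up to 46 uM final, 2 h at 37 °C; luminescence read.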

[3] = molecular target: Mitogen-activated protein kinase 10 (Mus musculus) (UniProt Q61831); assay: JNK3 AlphaScreen Assay (AID 530; active = well fitted curve in either direction with a large enough effect, not every such curve was filed as active;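 also: kinase came from lysate of stimulated human HepG2 cells; signal reports phosphorylation of biotinylated GST-cJun 1-79 at Ser73 with 10 µM ATP; series mostly up to about 57 µM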)
Summary of the method: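 JNK3 came from HepG2 lysates pre-activated with IL-1beta and TNF-alpha and phosphorylated biotinylated GST-cJun (1-79) at 10 uM ATP, pH 7.6, room temperature. Compounds were titrated. AlphaScreen signal used anti-phospho-cJun (Ser73) antibody.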

[4] = molecular target: 3',5'-cyclic-AMP phosphodiesterase 4B (Homo sapiens) (UniProt Q07343); assay: qHTS Assay for Inhibitors of PDE-IV (AID 607; active = well fitted activation curve with a large enough effect in the main read-out, with a control signal flat, not every such curve was filed as active)
Chain of 3',5'-cyclic-AMP phosphodiesterase 4B (Homo sapiens) (Q07343 whole entry, looked up): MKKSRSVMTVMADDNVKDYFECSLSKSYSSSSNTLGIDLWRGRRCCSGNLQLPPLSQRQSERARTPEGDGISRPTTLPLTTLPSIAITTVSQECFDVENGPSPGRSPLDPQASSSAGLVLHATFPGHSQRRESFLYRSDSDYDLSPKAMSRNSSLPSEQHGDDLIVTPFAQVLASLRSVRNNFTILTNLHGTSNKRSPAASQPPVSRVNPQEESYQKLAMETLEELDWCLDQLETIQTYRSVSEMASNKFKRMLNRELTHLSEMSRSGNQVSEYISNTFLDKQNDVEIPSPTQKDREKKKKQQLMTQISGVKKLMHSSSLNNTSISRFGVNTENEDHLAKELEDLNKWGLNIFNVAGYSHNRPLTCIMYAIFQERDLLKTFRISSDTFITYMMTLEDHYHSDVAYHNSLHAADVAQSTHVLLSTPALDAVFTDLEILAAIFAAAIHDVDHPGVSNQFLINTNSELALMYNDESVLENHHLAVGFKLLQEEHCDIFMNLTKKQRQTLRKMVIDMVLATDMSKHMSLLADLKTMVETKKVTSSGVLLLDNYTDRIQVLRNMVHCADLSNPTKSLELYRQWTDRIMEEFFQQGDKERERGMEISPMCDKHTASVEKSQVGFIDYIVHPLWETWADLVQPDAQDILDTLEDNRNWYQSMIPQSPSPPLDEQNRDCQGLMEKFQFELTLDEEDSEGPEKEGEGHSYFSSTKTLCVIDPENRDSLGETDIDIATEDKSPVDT
Summary of the method: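 Cell-based read-out of cAMP via a modified cyclic nucleotide-gated channel and membrane potential dye (535/590 nm) in HEK293 cells expressing PDE4 endogenously. Compounds tested up to 22.9 uM final; 100 uM RO 20-1724 reference.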

[5] = molecular target: Cytochrome P450 2C9 (Homo sapiens) (UniProt P11712); assay: qHTS Assay for Inhibitors and Substrates of Cytochrome P450 2C9 (AID 883); also: nearly all actives have a fitted effect of over 60% in size
Chain of Cytochrome P450 2C9 (Homo sapiens) (P11712 whole entry, looked up): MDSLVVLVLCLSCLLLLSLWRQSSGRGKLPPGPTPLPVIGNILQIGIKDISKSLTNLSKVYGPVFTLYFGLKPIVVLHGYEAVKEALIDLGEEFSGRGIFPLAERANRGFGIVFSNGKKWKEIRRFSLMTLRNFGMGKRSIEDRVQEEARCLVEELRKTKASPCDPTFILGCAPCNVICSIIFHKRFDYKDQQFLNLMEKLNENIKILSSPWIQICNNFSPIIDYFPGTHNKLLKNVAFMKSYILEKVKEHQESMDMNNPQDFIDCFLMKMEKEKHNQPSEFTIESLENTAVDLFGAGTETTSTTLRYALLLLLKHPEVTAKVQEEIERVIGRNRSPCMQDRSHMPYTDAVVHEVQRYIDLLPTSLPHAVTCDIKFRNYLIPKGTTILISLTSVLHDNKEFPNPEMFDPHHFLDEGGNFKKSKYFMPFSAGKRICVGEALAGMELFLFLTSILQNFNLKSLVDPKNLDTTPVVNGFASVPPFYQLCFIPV
Summary of the method: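 A luminogenic readout tracked human CYP2C9 (10nM) converting deoxyluciferin (100uM, at KM) in 25mM KPO4 during 60 min at 37C with regenerated NADPH. Values normalized to 57uM sulphaphenazole as complete inhibition.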

[6] = molecular target: Cytochrome P450 2D6 (Homo sapiens) (UniProt P10635); assay: qHTS Assay for Inhibitors and Substrates of Cytochrome P450 2D6 (AID 891);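 also: luciferin methyl ether substrate demethylated by CYP2D6 with NADPH regeneration; nearly all actives have a fitted effect of over 60% in size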
Chain of Cytochrome P450 2D6 (Homo sapiens) (P10635 whole entry, looked up): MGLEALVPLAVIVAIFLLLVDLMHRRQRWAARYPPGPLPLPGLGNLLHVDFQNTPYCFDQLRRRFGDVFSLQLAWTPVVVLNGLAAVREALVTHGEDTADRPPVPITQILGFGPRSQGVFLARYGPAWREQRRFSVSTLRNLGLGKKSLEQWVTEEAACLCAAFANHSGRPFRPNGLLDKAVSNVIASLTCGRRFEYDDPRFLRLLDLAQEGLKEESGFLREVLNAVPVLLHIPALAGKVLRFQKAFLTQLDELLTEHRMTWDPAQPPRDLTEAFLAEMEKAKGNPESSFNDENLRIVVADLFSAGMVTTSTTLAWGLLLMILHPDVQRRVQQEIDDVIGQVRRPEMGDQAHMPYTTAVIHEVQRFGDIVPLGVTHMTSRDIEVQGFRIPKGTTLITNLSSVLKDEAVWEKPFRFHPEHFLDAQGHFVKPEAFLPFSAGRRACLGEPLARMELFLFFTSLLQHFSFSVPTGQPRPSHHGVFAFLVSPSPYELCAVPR
Summary of the method: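 Human CYP2D6 (5 nM) with 30 uM Luciferin-ME EGE (at Km) in 100 mM KPO4, compound preincubated 10 min, then NADPH regeneration system for 60 min at room temperature. Luciferin read by luminescence; normalized to 1.43 uM quinidine.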

[7] = molecular target: Cytochrome P450 2C19 (Homo sapiens) (UniProt P33261); assay: qHTS Assay for Inhibitors and Substrates of Cytochrome P450 2C19 (AID 899); also: nearly all actives have a fitted effect of over 60% in size
Chain of Cytochrome P450 2C19 (Homo sapiens) (P33261 whole entry, looked up): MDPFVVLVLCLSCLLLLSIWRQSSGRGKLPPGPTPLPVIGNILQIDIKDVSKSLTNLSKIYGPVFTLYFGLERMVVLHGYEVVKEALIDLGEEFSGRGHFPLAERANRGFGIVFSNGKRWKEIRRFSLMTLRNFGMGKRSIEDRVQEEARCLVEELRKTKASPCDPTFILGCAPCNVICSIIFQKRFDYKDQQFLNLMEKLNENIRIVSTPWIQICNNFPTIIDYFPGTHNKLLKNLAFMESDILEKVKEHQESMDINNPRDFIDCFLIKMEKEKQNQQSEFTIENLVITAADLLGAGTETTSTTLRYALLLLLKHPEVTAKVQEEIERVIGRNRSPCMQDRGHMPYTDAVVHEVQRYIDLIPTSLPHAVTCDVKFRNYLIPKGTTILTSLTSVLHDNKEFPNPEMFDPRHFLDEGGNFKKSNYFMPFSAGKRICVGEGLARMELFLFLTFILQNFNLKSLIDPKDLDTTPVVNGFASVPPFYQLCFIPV
Summary of the method: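 NADPH-dependent conversion of Luciferin-H EGE (10uM, at KM) by 5nM enzyme in 50mM KPO4, 60 min at 37C following 10 min compound preincubation. Stopped with luciferin detection buffer; luminescence read after 20 min.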

[8] = molecular target: Glucocorticoid receptor (Homo sapiens) (UniProt P04150); assay: GR-GFP Redistribution (AID 450;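 active = compounds whose dose series gives a full or clear partial fitted curve of increased nuclear translocation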; also: potency is read from the fitted curve at half-maximal effect)

Row | SMILES | Potency [1] | Potency [2] | Potency [3] | Potency [4] | Potency [5] | Potency [6] | Potency [7] | Potency [8]
1 | CC(C)C[C@@H](CC(=O)N[C@H](CC(=O)N[C@@H]1CCCC[C@H]1C(=O)N[C@H](CC(=O)N[C@@H](CCC(=O)O)CC(=O)O)Cc1c[nH]c2ccccc12)C(C)C)NC(=O)[C@@H]1CCCC[C@H]1N | inactive | > 46 µM | inactive | inactive | inactive | inactive | inactive | –
2 | CC(C)[C@@H](CC(=O)N[C@@H]1CCCC[C@H]1C(=O)N[C@H](CC(=O)N[C@@H](CCC(=O)O)CC(=O)O)Cc1ccccc1)NC(=O)C[C@H](CO)NC(=O)[C@@H]1CCCC[C@H]1N | inactive | > 46 µM | inactive | inactive | – | inactive | – | –
3 | NCCC[C@@H](CC(=O)N[C@@H]1CCNC[C@H]1C(=O)N[C@H](CC(=O)N[C@@H](CCC(=O)O)CC(=O)O)Cc1ccccc1)NC(=O)C[C@H](Cc1c[nH]c2ccccc12)NC(=O)[C@@H]1CNCC[C@H]1N | inactive | > 46 µM | inactive | inactive | inactive | inactive | inactive | –
4 | CC(C)[C@@H](CC(=O)N[C@@H]1CCNC[C@H]1C(=O)N[C@H](CC(=O)N[C@@H](CCC(=O)O)CC(=O)O)Cc1c[nH]c2ccccc12)NC(=O)C[C@H](Cc1ccccc1)NC(=O)[C@@H]1CNCC[C@H]1N | 31.6 µM (active) | > 46 µM | inactive | inactive | inactive | inactive | inactive | –
5 | CC(C)[C@@H](CC(=O)N[C@@H]1CCCC[C@H]1C(=O)N[C@H](CC(=O)N[C@@H](CCC(=O)O)CC(=O)O)Cc1c[nH]c2ccccc12)NC(=O)C[C@H](CO)NC(=O)[C@@H]1CCCC[C@H]1N | inactive | > 46 µM | inactive | inactive | inactive | inactive | inactive | –
6 | CC(C)C[C@@H](CC(=O)N[C@H](CC(=O)N[C@@H]1CCNC[C@H]1C(=O)N[C@H](CC(=O)N[C@@H](CCC(=O)O)CC(=O)O)CC(C)C)C(C)C)NC(=O)[C@@H]1CCCC[C@H]1N | inactive | > 46 µM | inactive | inactive | – | – | – | –
7 | CC(C)C[C@@H](CC(=O)N[C@@H](CCCN)CC(=O)N[C@@H]1CCNC[C@H]1C(=O)N[C@H](CC(=O)N[C@@H](CCC(=O)O)CC(=O)O)Cc1c[nH]c2ccccc12)NC(=O)[C@@H]1CCCC[C@H]1N | inactive | > 46 µM | inactive | inactive | – | inactive | inactive | –
8 | CC(C)C[C@@H](CC(=O)N[C@@H](CCC(=O)O)CC(=O)O)NC(=O)[C@@H]1CNCC[C@H]1NC(=O)C[C@@H](NC(=O)C[C@H](CO)NC(=O)[C@@H]1CCCC[C@H]1N)C(C)C | inactive | > 46 µM | inactive | inactive | inactive | inactive | inactive | –
9 | CC(C)C[C@@H](CC(=O)N[C@@H](CCC(=O)O)CC(=O)O)NC(=O)[C@@H]1CCCC[C@H]1NC(=O)C[C@H](CCCN)NC(=O)C[C@H](Cc1ccccc1)NC(=O)[C@@H]1CNCC[C@H]1N | inactive | > 46 µM | inactive | inactive | inactive | inactive | inactive | –
10 | O=c1cc(-c2ccccc2)oc2cc(O[C@H]3O[C@H](CO)[C@@H](O)[C@H](O)[C@@H]3O)c(O)c(O)c12 | inactive | > 46 µM | – | – | – | inactive | inactive | > 46 µM
11 | CC(C)[C@@H](CC(=O)N[C@@H]1CCNC[C@H]1C(=O)N[C@H](CC(=O)N[C@@H](CCC(=O)O)CC(=O)O)Cc1ccccc1)NC(=O)C[C@H](Cc1ccccc1)NC(=O)[C@@H]1CNCC[C@H]1N | 15.8 µM (active) | > 46 µM | inactive | inactive | inactive | inactive | inactive | –
12 | CC(C)C[C@@H](CC(=O)N[C@H](CC(=O)N[C@@H]1CCNC[C@H]1C(=O)N[C@H](CC(=O)N[C@@H](CCC(=O)O)CC(=O)O)Cc1ccccc1)C(C)C)NC(=O)[C@@H]1CCCC[C@H]1N | inactive | > 46 µM | inactive | inactive | – | inactive | – | –
13 | CC(C)C[C@@H](CC(=O)N[C@H](CC(=O)N[C@@H]1CCNC[C@H]1C(=O)N[C@H](CC(=O)N[C@@H](CCC(=O)O)CC(=O)O)CC(C)C)C(C)C)NC(=O)[C@@H]1CNCC[C@H]1N | inactive | > 46 µM | inactive | inactive | – | inactive | inactive | –
14 | CC(C)C[C@@H](CC(=O)N[C@@H](CCC(=O)O)CC(=O)O)NC(=O)[C@@H]1CCCC[C@H]1NC(=O)C[C@H](CCCN)NC(=O)C[C@H](CO)NC(=O)[C@@H]1CNCC[C@H]1N | inactive | > 46 µM | inactive | inactive | – | inactive | inactive | –
